Values joined by “and” are separate entries in the source; they are usually repeats but may differ in a detail not shown here. Equal entries are not always repeated. Results filed as inconclusive are left out. Active and inactive are the calls of the source. The calls were made as follows: active = hit-call score of the fitted dose curve at least 0.9, where 1 is the maximum; inconclusive = response in the unintended direction; inactive = score below 0.9.
The compounds below were run against Protein deacetylase HDAC6 (Homo sapiens) (UniProt Q9UBN7) (assay: NVS_ENZ_hHDAC6: NovaScreen (NVS) Enzymatic Assay for human Histone Deacetylase 6 (HDAC6) (AID 2283164)).
Experimental: NVS_ENZ_hHDAC6 is a biochemical, single-readout assay that uses extracted gene-proteins in a cell-free assay. Measurements were taken 1 hour after chemical dosing in a 384-well plate.NVS_ENZ_hHDAC6 is one of one assay component(s) measured or calculated from the NVS_ENZ_hHDAC6 assay. It is designed to make measurements of enzyme activity, a form of enzyme reporter, as detected with fluorescence intensity signals by Fluorescence and electrophoretic mobility shift technology.Data from the assay component NVS_ENZ_hHDAC6 was analyzed into 1 assay endpoint. This assay endpoint, NVS_ENZ_hHDAC6, was analyzed in the positive analysis fitting direction relative to DMSO as the negative control and baseline of activity. Using a type of enzyme reporter, loss-of-signal activity can be used to understand changes in the enzymatic activity as they relate to the gene HDAC6. Furthermore, this assay endpoint can be referred to as a primary readout, because this assay has produced multiple assay endpoints where this one serves a enzymatic activity function. To generalize the intended target to other relatable targets, this assay endpoint is annotated to the hydrolase intended target family, where the subfamily is histone deacetylase.
Binding assays used specific radioligands (tritiated, iodinated) with non-radioactive competitive displacement ligands in agonist or antagonist protocols (as indicated) and various reference compounds and inhibitors to titrate specific binding to receptors and transporters. Most enzyme assays (CYPs, kinases, phosphatases, proteases, HDACs) used recombinant protein and specific substrates (fluorescence mostly, some colorimetric and radioactive) and inhibitors, followed by a biochemical separation of substrate and product. All assays for the biochemical HTS were initially run in duplicate at a single concentration (10 uM for CYP450 assays and 25 uM for all others). Assay-chemical combinations meeting a pre-defined threshold (e.g., 30% inhibition and other criteria defined below) were then run in singleton concentration-response format with maximum concentration of 20 uM for CYPs and 50 uM for all others. Each assay was run with positive and negative controls, and concurrent controls on every plate. The follow-up (secondary) screen tested active chemical-pairs in concentration series, as well as a few additional assays not tested in the primary screen, some selected negative inactives, and several cases re-run in the concentration series for confirmatory purposes.

Sequence of Protein deacetylase HDAC6 (Homo sapiens) (Q9UBN7 whole entry, looked up): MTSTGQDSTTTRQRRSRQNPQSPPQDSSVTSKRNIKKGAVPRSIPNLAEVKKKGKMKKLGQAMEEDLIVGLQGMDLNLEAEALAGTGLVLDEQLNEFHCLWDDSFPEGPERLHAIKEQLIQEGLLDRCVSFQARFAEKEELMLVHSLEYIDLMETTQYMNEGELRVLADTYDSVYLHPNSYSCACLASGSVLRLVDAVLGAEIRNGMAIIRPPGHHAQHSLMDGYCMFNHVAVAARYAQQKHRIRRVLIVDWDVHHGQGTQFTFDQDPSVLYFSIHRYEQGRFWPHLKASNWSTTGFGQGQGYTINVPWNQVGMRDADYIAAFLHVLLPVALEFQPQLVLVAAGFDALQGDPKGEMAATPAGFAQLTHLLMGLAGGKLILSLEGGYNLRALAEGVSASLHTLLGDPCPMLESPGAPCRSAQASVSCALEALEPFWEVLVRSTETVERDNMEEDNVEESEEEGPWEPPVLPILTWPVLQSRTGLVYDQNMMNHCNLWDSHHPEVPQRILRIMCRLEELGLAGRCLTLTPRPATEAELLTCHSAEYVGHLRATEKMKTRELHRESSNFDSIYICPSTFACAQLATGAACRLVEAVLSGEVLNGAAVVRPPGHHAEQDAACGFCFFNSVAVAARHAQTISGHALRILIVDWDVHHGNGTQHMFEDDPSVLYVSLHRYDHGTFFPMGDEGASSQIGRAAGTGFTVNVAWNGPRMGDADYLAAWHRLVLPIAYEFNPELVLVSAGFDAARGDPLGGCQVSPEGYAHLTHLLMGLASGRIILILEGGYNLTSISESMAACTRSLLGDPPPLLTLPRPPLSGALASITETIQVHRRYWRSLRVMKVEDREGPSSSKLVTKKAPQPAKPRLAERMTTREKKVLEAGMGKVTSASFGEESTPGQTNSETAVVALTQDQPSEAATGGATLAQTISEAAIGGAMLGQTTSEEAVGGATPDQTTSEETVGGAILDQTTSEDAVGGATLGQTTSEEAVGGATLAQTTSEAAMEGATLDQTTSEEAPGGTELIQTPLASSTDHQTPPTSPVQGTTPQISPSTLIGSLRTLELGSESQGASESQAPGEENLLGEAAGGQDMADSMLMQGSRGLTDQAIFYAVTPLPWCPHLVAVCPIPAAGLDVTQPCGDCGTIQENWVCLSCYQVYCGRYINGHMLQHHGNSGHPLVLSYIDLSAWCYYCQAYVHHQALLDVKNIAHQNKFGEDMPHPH

| SMILES | outcome | AC50 |
| --- | --- | --- |
| CCCCCCC(=O)O | inactive |  |
| CC(C)CCCCCCc1ccc(O)cc1 | inactive |  |
| Cc1[nH]cnc1C[C@H]1CCc2c(C)c3ccccc3n2C1=O | inactive |  |
| NCCO | inactive |  |
| Cc1occc(=O)c1O | inactive |  |
| CCc1ccc(O)c(C(C)(C)C)c1 | inactive |  |
| CCN(CC)CCOc1ccc(C(=C(Cl)c2ccccc2)c2ccccc2)cc1 | inactive |  |
| CSc1ccc(Oc2ccc(S(N)(=O)=O)cc2CN(C)C)cc1C | inactive |  |
| C#C[C@]1(O)CC[C@H]2[C@@H]3CCC4=CC(=O)CC[C@@H]4[C@H]3CC[C@@]21C | inactive |  |
| CCCc1cc(=O)[nH]c(=S)[nH]1 | inactive |  |
| CC(N)=O | inactive |  |
| O=c1[nH]cnc2c1ncn2[C@H]1CC[C@@H](CO)O1 | inactive |  |
| NC(=O)NO | inactive |  |
| Cc1ncc([C@@H](CCCCCCc2ccc3c(n2)NCCC3)CC(=O)O)cn1 |  | 14.9 µM (active) |
| Cc1ccc(N)cc1O | inactive |  |
| S=C(S)NCCNC(=S)S.[Mn+2].[S-]C([S-])=NCCN=C([S-])[S-].[Zn+2] |  | 233 nM (active) and 815 nM (active) |
| CC[C@H](C)C(=O)O[C@H]1C[C@@H](C)C=C2C=C[C@H](C)[C@H](CC[C@@H]3C[C@@H](O)CC(=O)O3)[C@H]21 | inactive |  |
| O=C1c2ccccc2C(=O)N1CCc1noc(-c2ccc(CN3CCCCCC3)s2)n1 | inactive |  |
| C1CCC(SSC2CCCCC2)CC1 | inactive |  |
| On1ccccc1=S | inactive |  |
| CC(CO)OC(C)CO (stereo not drawn) (tested in a mixture with another compound) | inactive |  |
| CCCCCCCC/C=C\CCCCCCCC(=O)OC[C@@H](O)[C@H]1OC[C@H](O)[C@H]1O | inactive |  |
| Cn1c(=O)cc(Oc2ccc(F)cc2F)c2cnc(NCC(C)(C)O)nc21 | inactive |  |
| N#CSCSc1nc2ccccc2s1 |  | 25 µM (active) |
| CCCCCCCCCCCCc1ccccc1 | inactive |  |
| CCCC(CCC)C(=O)O | inactive |  |
| Nc1cccc2c(N)cccc12 | inactive |  |
| CC(=O)[C@H]1CC[C@H]2[C@@H]3CCC4=CC(=O)CC[C@]4(C)[C@H]3CC[C@]12C | inactive |  |
